PNC inhibitor: blocks assembly of the perinucleolar compartment; 3.1% of 140,000 active; activity change (PNC), negative = inhibition, % at 10 µM; PC3M PTB-GFP, PNC prevalence imaging, 16 h; active compounds read low;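 active = readout at or below -70, meaning at least 70% loss of cells showing the perinucleolar compartment, a nuclear body marking cancer cells; inconclusive = readout between -30 and a set limit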
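Compounds are pinned in duplicate onto adhered PC3M cells stably expressing GFP-tagged PTB and incubated 16 h at 37 C. Cells are then fixed, nuclei stained with Hoechst, and PNC-positive cells counted.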
LMNA splice mod: changes lamin A minigene splicing in HeLa cells; 0.01% of 200,000 active; Potency, µM (top dose mostly 46.1 µM), actives largely listed as inhibitors; HeLa LMNA splicing GFP/RFP minigene ratio, 48 h; active = well fitted inhibition curve with a large enough effect in the signal ratio, with a control signal flat, not every such curve was filed as active; inconclusive = small, poorly fitted or top-dose-only effect, or effect the other way, or a change in a side signal; the % refers to the signal ratio
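S3 HeLa stable clones carrying a lamin A-EGFP splicing minigene plus DsRed2 were seeded at 600 cells/well in Opti-MEM with 2% FBS, pin-dosed and incubated 48 h at 37°C. Acumen cytometry (488 nm) gave the GFP/RFP total-intensity ratio.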
ALDH1A1 block: ALDH1A1 (human) enzyme inhibition; 7.3% of 220,000 active; Potency, µM (highest dose often 75.3 µM), usual class: inhibitors; P00352; Purified ALDH1A1, NADH fluorescence, propionaldehyde substrate
Target sequence (P00352 whole entry, looked up): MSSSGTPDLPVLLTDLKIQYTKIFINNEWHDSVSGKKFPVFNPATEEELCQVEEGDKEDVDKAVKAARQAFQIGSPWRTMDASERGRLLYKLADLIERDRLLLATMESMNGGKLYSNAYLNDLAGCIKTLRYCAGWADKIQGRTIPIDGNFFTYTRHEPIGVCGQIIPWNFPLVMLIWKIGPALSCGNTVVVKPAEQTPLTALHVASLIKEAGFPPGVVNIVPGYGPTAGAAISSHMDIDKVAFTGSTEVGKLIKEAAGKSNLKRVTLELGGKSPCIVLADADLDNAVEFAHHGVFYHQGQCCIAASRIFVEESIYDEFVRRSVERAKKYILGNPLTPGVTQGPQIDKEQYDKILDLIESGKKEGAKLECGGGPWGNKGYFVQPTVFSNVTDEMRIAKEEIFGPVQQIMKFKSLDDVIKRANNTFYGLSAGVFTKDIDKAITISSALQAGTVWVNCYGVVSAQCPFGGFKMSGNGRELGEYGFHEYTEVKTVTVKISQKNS
HPGD block: HPGD (human) dehydrogenase inhibition; AID 894; 4.3% of 150,000 active; purified HPGD, NADH fluorescence kinetic, PGE2 substrate; Potency, µM, usual class: inhibitors; P15428
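20 nM HPGD preincubated 15 min at room temperature with compound in 50 mM Tris-HCl pH 8, 0.01% Tween 20. Started with 1 mM NAD+ and 30 uM prostaglandin E2; NADH fluorescence (360/450 nm) read 5 times over 30-s intervals, last minus first.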
Luc counter: Kinase-Glo luciferase inhibition (counter-screen). AID 1379. Q27757. Kinase-Glo luciferase, ATP luminescence, 8 min. Potency, µM (top dose mostly 38.3 µM), most hits filed as inhibitors. 0.28% of 200,000 active; active = well fitted inhibition curve with a large enough effect; inconclusive = small, poorly fitted or top-dose-only effect; note: nearly all actives have a fitted effect of over 60% in size
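Inhibition of Kinase-Glo luciferase light generation was assessed at 10 uM ATP in pH 7.2 imidazole buffer, with luminescence measured after eight minutes at ambient temperature.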
Large screens that a line does not name were inactive. Only some compounds are listed: those with a hit (about 10% of all), similar ones and a draw of the others. Unless noted, calls come from the whole dose curve; as a rule, active = well fitted inhibition curve with a large enough effect (not every such curve was filed as active); inconclusive = small, poorly fitted or top-dose-only effect, or another doubt; inactive = no such curve, though single readings can be large or run the other way.

COc1cccc(-n2nnnc2SCC(=O)Nc2cccc(NC(C)=O)c2)c1	LMNA splice mod inconclusive, ALDH1A1 block 7.1µM
COCCn1c(=O)c(C)nc2cnc(OC)nc21	ALDH1A1 block inconclusive (no result: PNC inhibitor, HPGD block, Luc counter)
COC(=O)C1=C(C(=O)OC)[C@@H]2N(C)c3ccccc3[C@@]23C[C@@H](C(=O)OC)N(S(=O)(=O)c2ccc(C(F)(F)F)cc2)C3=N1	none (no result: PNC inhibitor)
COc1cccc(CNC(=O)N2CCc3c(sc4c3CCCC4)C2c2ccc(F)cc2)c1 (centres undefined)	none (no result: PNC inhibitor, ALDH1A1 block, HPGD block, Luc counter)
CCn1nc(C)c(CCN(C)C(=O)Nc2ccc(C)c(Cl)c2)c1C	none (no result: PNC inhibitor, ALDH1A1 block, HPGD block, Luc counter)
Fc1ccccc1CSc1nnc(-c2ccccc2)o1	PNC inhibitor inconclusive, HPGD block 10µM
Cc1cccc(CSCc2nnc(N)s2)c1	ALDH1A1 block inconclusive, HPGD block 28µM
O=C(O)C1CCCCC1C(=O)Nc1ccccc1F (centres undefined)	ALDH1A1 block 20µM
CC(C)(C)c1ccc(C(=O)CC(Sc2ccc(Cl)cc2)C(=O)O)cc1 (centres undefined)	LMNA splice mod inconclusive, ALDH1A1 block 2.5µM (no result: PNC inhibitor, HPGD block)
COc1ccc(-c2nc3scc(CCNC(=O)c4cc(OC)cc(OC)c4)n3n2)cc1	none (no result: PNC inhibitor, ALDH1A1 block, HPGD block, Luc counter)
CN(C)c1ccc(/C=N/c2cc(-c3ccccc3)nn2-c2ccccc2)cc1	ALDH1A1 block 7.9µM
CC1CCCN(S(=O)(=O)c2ccc(N3CCCCS3(=O)=O)cc2)C1 (centres undefined)	none (no result: PNC inhibitor, ALDH1A1 block, HPGD block, Luc counter)
Cc1ccc([N+](=O)[O-])cc1N/C=C/C(=O)c1ccco1	LMNA splice mod inconclusive, ALDH1A1 block 22µM
COc1ccc(OC)c(NC=C2C(=O)OC3(CCCCC3)OC2=O)c1	ALDH1A1 block 0.089µM, HPGD block inconclusive
COC(=O)/C=C1\OC(c2ccccc2)=CC1=O	LMNA splice mod inconclusive, ALDH1A1 block 10µM, HPGD block 20µM
NCC1OC(n2cnc3c(=O)[nH]c(N)nc32)C(O)C1O (centres undefined)	none (no result: PNC inhibitor)
COC(=O)c1sc(NC(=O)COc2ccccc2)nc1C	none
COC(=O)CSc1nnc(C)n1-c1ccc(C)cc1	none
C=CC(=O)NC(C)C	none (no result: PNC inhibitor, LMNA splice mod, Luc counter)
COc1cccc(CNC(=O)CCC2CCCN(C(=O)c3ccc(OC)o3)C2)c1 (centres undefined)	ALDH1A1 block 7.9µM (no result: PNC inhibitor, LMNA splice mod, HPGD block)
Cc1ccc2c(CC(=O)NCc3ccc4c(c3)OCO4)coc2c1	ALDH1A1 block 4.5µM
Cc1ccc(NC(=S)NCCc2ccccc2)nc1	LMNA splice mod inconclusive, ALDH1A1 block 10µM (no result: PNC inhibitor, HPGD block)
COc1ccc(OC)c(CCNC(=O)c2cnn(-c3ccccc3)c2C2CCN(C(=O)OC(C)(C)C)CC2)c1	none (no result: PNC inhibitor, ALDH1A1 block, HPGD block, Luc counter)
CC[C@@H]1OC(=O)[C@H](C)[C@H](O[C@@H]2C[C@](C)(OC)[C@H](O)[C@H](C)O2)[C@H](C)[C@H](O[C@@H]2O[C@@H](C)C[C@@H](N(C)C)[C@@H]2O)[C@](C)(O)C[C@H](C)C(=NOCOCCOC)[C@H](C)[C@H](O)[C@]1(C)O	LMNA splice mod inconclusive (no result: PNC inhibitor)
CN1CCc2ccccc2[C@@H]1Cc1ccccc1NC(=O)c1sc2ccccc2c1Cl	none (no result: PNC inhibitor, LMNA splice mod)
C[C@@H](C1=C(CCN(C)C)Cc2ccccc21)c1ccccn1	none (no result: PNC inhibitor, LMNA splice mod)
CCOc1cc(C)c(Cl)cc1S(=O)(=O)n1cnc2ccccc21	PNC inhibitor -107
COC(=O)C(C(=O)OC)C(Cc1cc(F)cc(F)c1F)NC=O (centres undefined)	none (no result: PNC inhibitor, LMNA splice mod)
O=C(CCCOc1ccc(Cl)cc1)N1CCOCC1	none
CC(C)C(=O)N1CCN(c2ccc([N+](=O)[O-])cc2Cl)CC1	LMNA splice mod inconclusive, ALDH1A1 block 14µM
O=C(NNC(=S)Nc1ccc(F)c(Cl)c1)c1ccccc1Br	LMNA splice mod inconclusive, ALDH1A1 block 13µM (no result: PNC inhibitor, HPGD block)
COc1ccc2c(CC(=O)NCc3ccc4c(c3)OCO4)coc2c1	ALDH1A1 block 8.9µM
NS(=O)(=O)c1ccc(CCNC(=O)CSc2nc3ccccc3c(=O)n2CCN2CCOCC2)cc1	none (no result: PNC inhibitor, LMNA splice mod, HPGD block)
COC(=O)c1sccc1S(=O)(=O)N(CC(=O)Nc1ccccc1C)c1ccc(Cl)cc1	none (no result: PNC inhibitor, ALDH1A1 block, HPGD block, Luc counter)
CCOc1ccc(C(=O)NC(Cc2ccccc2)C(=O)OC)cc1 (centres undefined)	none
O=C(O)/C=C\C(=O)Nc1ccc(F)c(F)c1F	ALDH1A1 block 22µM (no result: PNC inhibitor, LMNA splice mod, HPGD block, Luc counter)
CC1(C)OC[C@@H]2O[C@H](n3cnc4c(N)nc(Cl)nc43)[C@@H](OS(C)(=O)=O)[C@@H]2O1	none (no result: PNC inhibitor, LMNA splice mod)
O=C(c1cnccn1)N1CCC[C@@]2(CCN(c3ccncc3)C2)C1	none (no result: PNC inhibitor, LMNA splice mod)
Cc1ccc(NCc2ccc(O)c3ncccc23)cc1	none (no result: PNC inhibitor, LMNA splice mod, HPGD block)
CC(O)CN1C(=O)C(CC(=O)Nc2ccc(Cl)cc2)SC1=Nc1ccccc1 (centres undefined)	ALDH1A1 block 22µM
CCC(=O)Nc1nc(C)c(C(=O)N2CCCCC2)s1	ALDH1A1 block inconclusive, HPGD block 8.9µM
COC(=O)/C(=C1/OC(=O)C(c2ccccc2)=C1O)c1ccccc1	none (no result: PNC inhibitor, LMNA splice mod)
N#CC1=C(N)N(c2ccc(Cl)c(Cl)c2)C(=O)C1	ALDH1A1 block 28µM (no result: PNC inhibitor, HPGD block)
Fc1ccc(C(c2ccc(F)cc2)N2CCN(C/C=C\c3ccccc3)CC2)cc1	none (no result: PNC inhibitor)
COc1ccc(OC)c(NC(=O)CN2C(=O)C3(OCCCO3)c3ccccc32)c1	ALDH1A1 block inconclusive
O=C(CSc1nc2ccccc2c(=O)n1Cc1ccc(C(=O)NC2CC2)cc1)NCc1ccco1	LMNA splice mod inconclusive, HPGD block 2.8µM
Cc1ccc(C2(CCNCc3ccc(N(C)C)cc3)CCOC(C(C)C)C2)cc1 (centres undefined)	ALDH1A1 block 25µM (no result: PNC inhibitor, HPGD block)
O=C(CCN1C(=O)C2(OCCO2)c2ccccc21)c1ccccc1	none
COCCNC(=O)CSc1nc2cc(OC)c(OC)cc2c(=O)n1Cc1ccco1	PNC inhibitor inconclusive, ALDH1A1 block 2.2µM

Compound activity as filed in PubChem BioAssay.
